Reference: PubChem BioAssay (NCI)
About 83,000 compounds went through this panel and 20% of them were active in at least one assay; those are over-represented in the sample as a whole.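 Method: cells in 96-well plates; compound added at one concentration; 48 h incubation; percent growth measured; values under 10 scored active.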 Activity calls are given as the source filed them.

Tests used:
Assay in all cases: NCI-60 one-dose screen, 48 h (100 = growth as untreated, 0 = no growth, -100 = all killed)
Conditions in all cases: 10 µM unless noted
SR leukemia = tested on: SR leukemia
RPMI-8226 leukemia = tested on: RPMI-8226 leukemia
OVCAR-8 ovarian = tested on: OVCAR-8 ovarian
OVCAR-5 ovarian = tested on: OVCAR-5 ovarian
OVCAR-4 ovarian = tested on: OVCAR-4 ovarian
SK-OV-3 ovarian = tested on: SK-OV-3 ovarian
IGROV1 ovarian = tested on: IGROV1 ovarian
OVCAR-3 ovarian = tested on: OVCAR-3 ovarian
NCI/ADR-RES ovarian = tested on: NCI/ADR-RES ovarian
HS 578T breast = tested on: HS 578T breast

Measured: growth

O=C(CI)Nc1ccc(O)c2ccccc12
inactive: OVCAR-5 ovarian 18.5% | OVCAR-4 ovarian 26.6% | SK-OV-3 ovarian 77.5%
active: SR leukemia -1.5% | RPMI-8226 leukemia -18.8% | OVCAR-8 ovarian -22.9% | IGROV1 ovarian -15.5% | OVCAR-3 ovarian -29.5% | NCI/ADR-RES ovarian -15.1%

CC(=O)Nc1cc(F)cc(C(F)(F)F)c1Cl
inactive: SR leukemia 101% | RPMI-8226 leukemia 105% | OVCAR-8 ovarian 105% | OVCAR-5 ovarian 96.2% | OVCAR-4 ovarian 98.1% | SK-OV-3 ovarian 106% | IGROV1 ovarian 100% | OVCAR-3 ovarian 104% | NCI/ADR-RES ovarian 96.1%

Cc1cc(N(CCCNc2ccnc3cc(Cl)ccc23)Cc2ccco2)nc(N2CCOCC2)n1
active: SR leukemia 8.63%
inactive: RPMI-8226 leukemia 35.1% | OVCAR-8 ovarian 80.4% | OVCAR-5 ovarian 79% | OVCAR-4 ovarian 65.7% | SK-OV-3 ovarian 78.6% | IGROV1 ovarian 45.2% | OVCAR-3 ovarian 72.4% | NCI/ADR-RES ovarian 67.4%

CCCCC[C@H]1C/C=C2/C(=O)C(Cl)=C[C@@H]2C/C=C\CCCC(=O)O[C@@H](CCCCC)C/C=C2/C(=O)C(Cl)=C[C@@H]2C/C=C\CCCC(=O)O1
inactive: OVCAR-4 ovarian 16% | NCI/ADR-RES ovarian 19.8%
active: SR leukemia -7.23% | RPMI-8226 leukemia -13.6% | OVCAR-8 ovarian -13.9% | OVCAR-5 ovarian -44.4% | SK-OV-3 ovarian -21.4% | IGROV1 ovarian -44.4% | OVCAR-3 ovarian -82.7%

CCC(=O)c1c(C)[nH]c(C)c1C
inactive: SR leukemia 70.7% | RPMI-8226 leukemia 113% | OVCAR-8 ovarian 85.1% | OVCAR-5 ovarian 48.8% | OVCAR-4 ovarian 123% | SK-OV-3 ovarian 93% | IGROV1 ovarian 76.1% | OVCAR-3 ovarian 115% | NCI/ADR-RES ovarian 85.3%

O=S(=O)(NCCNc1cc(-c2cn(-c3ccccc3)nc2-c2cccc(O)c2)ccn1)c1ccc(Br)cc1
active: SR leukemia 5.3%
inactive: RPMI-8226 leukemia 13% | OVCAR-8 ovarian 25% | OVCAR-5 ovarian 50% | OVCAR-4 ovarian 40.7% | SK-OV-3 ovarian 45.8% | IGROV1 ovarian 49.6% | OVCAR-3 ovarian 34.7% | NCI/ADR-RES ovarian 25.5%

Cn1cc(-c2csc(-c3cn(CCN)c4ccccc34)n2)c2cccnc21
inactive: RPMI-8226 leukemia 51.1% | OVCAR-8 ovarian 40.8% | OVCAR-5 ovarian 74.9% | OVCAR-4 ovarian 51.8% | SK-OV-3 ovarian 63.8% | IGROV1 ovarian 39.9% | OVCAR-3 ovarian 45.5% | NCI/ADR-RES ovarian 44.1%
active: SR leukemia -16.9%

O=C1/C(=C\C(Cl)=C/c2ccc([N+](=O)[O-])cc2)SC(=S)N1CCc1ccc(O)cc1
inactive: SR leukemia 13.2% | OVCAR-8 ovarian 13.3% | OVCAR-4 ovarian 26.7% | SK-OV-3 ovarian 31.8%
active: RPMI-8226 leukemia -3.41% | OVCAR-5 ovarian -33.9% | IGROV1 ovarian -67.9% | OVCAR-3 ovarian -53.6% | NCI/ADR-RES ovarian 9%

COc1cccc(-c2nn(-c3ccccc3)cc2-c2ccnc(NCCNS(=O)(=O)c3ccc(Cl)cc3)c2)c1
active: SR leukemia -5.49% | RPMI-8226 leukemia 9%
inactive: OVCAR-8 ovarian 31.1% | OVCAR-5 ovarian 56.2% | OVCAR-4 ovarian 35.9% | SK-OV-3 ovarian 44.9% | IGROV1 ovarian 39.3% | OVCAR-3 ovarian 40.6% | NCI/ADR-RES ovarian 27.9%

O=C1CCN2C(=O)Nc3ccccc3C2C1 (centres undefined)
inactive: SR leukemia 96.8% | RPMI-8226 leukemia 111% | OVCAR-8 ovarian 105% | OVCAR-5 ovarian 90% | OVCAR-4 ovarian 97.6% | SK-OV-3 ovarian 101% | IGROV1 ovarian 102% | OVCAR-3 ovarian 111% | NCI/ADR-RES ovarian 107%

COc1ccc(/C=C/C(=O)NCCO)cc1
inactive: SR leukemia 91.9% | RPMI-8226 leukemia 105% | OVCAR-8 ovarian 96.4% | OVCAR-5 ovarian 88.2% | OVCAR-4 ovarian 103% | SK-OV-3 ovarian 94.2% | IGROV1 ovarian 98.3% | OVCAR-3 ovarian 101% | NCI/ADR-RES ovarian 104%

CC1=CC(=O)N(c2cccc3c(N4C(=O)C=C(C)C4=O)cccc23)C1=O
active: SR leukemia -21.1% | OVCAR-3 ovarian -16.2%
inactive: RPMI-8226 leukemia 21.5% | OVCAR-8 ovarian 80.3% | OVCAR-5 ovarian 109% | SK-OV-3 ovarian 108% | IGROV1 ovarian 76.3% | HS 578T breast 110%

COC1=C(Br)C(=O)C(OC)=C(Br)C1=O
inactive: SR leukemia 42.7% | RPMI-8226 leukemia 101% | OVCAR-8 ovarian 105% | OVCAR-5 ovarian 113% | OVCAR-4 ovarian 96.8% | SK-OV-3 ovarian 110% | IGROV1 ovarian 111% | OVCAR-3 ovarian 91% | NCI/ADR-RES ovarian 104%

Cc1cccc(C)c1NC(=O)CSC(=S)N1CCCCC1
inactive: SR leukemia 101% | RPMI-8226 leukemia 104% | OVCAR-8 ovarian 105% | OVCAR-5 ovarian 101% | OVCAR-4 ovarian 106% | SK-OV-3 ovarian 110% | IGROV1 ovarian 90.7% | OVCAR-3 ovarian 103% | NCI/ADR-RES ovarian 103%

C/C(=N\NC(=O)C(C)SC(C)C(=O)N/N=C(\C)c1cccnc1)c1cccnc1 (centres undefined)
inactive: SR leukemia 79.6% | RPMI-8226 leukemia 101% | OVCAR-8 ovarian 109% | OVCAR-5 ovarian 110% | SK-OV-3 ovarian 109% | IGROV1 ovarian 102% | OVCAR-3 ovarian 114% | HS 578T breast 101% | NCI/ADR-RES ovarian 108%
